Several values for one entry are separate records, joined by “and”; a condition that tells them apart may be missing. Equal entries are not always repeated. The source holds several records for some structures; these can differ, active in one and inactive in another. Activity calls are given as the source filed them. The calls were made as follows: active = hit-call score of the fitted dose curve at least 0.9, where 1 is the maximum; inactive = score below 0.9.
How the values were obtained:
[1] = read-out: Tumor necrosis factor (Homo sapiens) (UniProt P01375); assay: BSK_BT_xTNFa: BioMAP Diversity Plus: BT Assay for Tumor necrosis factor alpha (TNF-alpha) Biomarker Activity (AID 2284230); conditions: primary human B cells with PBMC
Summary of the method: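 B cells with PBMC in co-culture, dosed and sampled at 24 h; secreted TNF-alpha measured by Luminex xMAP bead assay. Activity fitted in the gain direction against DMSO as negative control and baseline.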

[2] = read-out: Collagen I, COL1A1 (gene 1277); assay: BSK_MyoF_CollagenI: BioMAP Diversity Plus: MyoF Assay for Collagen I Biomarker Activity (AID 2284238); conditions: primary human lung fibroblasts
Summary of the method: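 Collagen I levels measured by ELISA on human lung fibroblast cultures 24 h post-dosing, with curve fitting in the positive direction relative to DMSO; SRB staining of parallel wells marked cytotoxicity.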

[3] = read-out: Collagen III, COL3A1 (gene 1281); assay: BSK_MyoF_CollagenIII: BioMAP Diversity Plus: MyoF Assay for Collagen III Biomarker Activity (AID 2284239); conditions: primary human lung fibroblasts
Summary of the method: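 Collagen III biomarker quantified by ELISA in human lung fibroblast cultures 24 h after dosing. Activity fitted in the positive direction against DMSO as baseline.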

[4] = read-out: Vascular cell adhesion molecule 1 (VCAM1), VCAM1 (gene 7412); assay: BSK_MyoF_VCAM1: BioMAP Diversity Plus: MyoF Assay for Vascular cell adhesion molecule 1 (VCAM1) Biomarker Activity (AID 2284231); conditions: primary human lung fibroblasts
Summary of the method: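 ELISA readout of VCAM-1 on human lung fibroblast cultures 24 hours after dosing, analyzed for signal gain relative to DMSO. Overt cytotoxicity was checked by sulforhodamine B total-protein staining in parallel cultures.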

[5] = CCTE_Mundy_HCI_hNP1_Casp3_7: CCTE's Caspase-Glo 3/7 Assay in human neuroprogenitor cells for Apoptosis, Mundy Lab (AID 2284240)
Summary of the method: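 Apoptosis is scored by activated caspase-3/7 luminescence in WA09-derived neural progenitor cells, measured 26.5 h after chemical dosing. Values represent gain of signal relative to DMSO vehicle.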

Chain of Tumor necrosis factor (Homo sapiens) (P01375 whole entry, looked up): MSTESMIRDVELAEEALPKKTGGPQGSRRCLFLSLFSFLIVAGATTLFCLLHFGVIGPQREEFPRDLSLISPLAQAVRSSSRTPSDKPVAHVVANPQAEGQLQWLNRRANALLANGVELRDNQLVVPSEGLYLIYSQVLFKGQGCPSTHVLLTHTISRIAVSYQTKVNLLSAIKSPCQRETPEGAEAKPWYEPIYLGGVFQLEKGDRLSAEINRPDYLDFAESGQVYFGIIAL

In the case of `OCC(F)(F)C(F)(F)C(F)(F)C(F)(F)C(F)(F)C(F)(F)F`, the AC50 [1] was 41.2 µM (active), the outcome [1] was “inactive” and the outcome [2] was “inactive”. For the same compound, the outcome [3] was “inactive”.

With `CCO[Si](CCC(F)(F)C(F)(F)C(F)(F)C(F)(F)C(F)(F)C(F)(F)F)(OCC)OCC` the outcome [1] was “inactive”, the outcome [2] was “inactive” and the outcome [3] was “inactive”.

With `N=C(N)C(F)(F)C(F)(F)C(F)(F)C(F)(F)C(F)(F)C(F)(F)C(F)(F)F` the AC50 [1] was 45.5 µM (active), the outcome [1] was “inactive” and the outcome [4] was “inactive”. For the same compound, the outcome [2] was “inactive”, the outcome [3] was “inactive” and the outcome [5] was “inactive”.

In the case of `FC1CC(F)(F)C(F)(F)C1(F)F` (stereo unspecified), the outcome [1] was “inactive”, the outcome [4] was “inactive” and the outcome [2] was “inactive”. The outcome [3] was “inactive”.

With `C=CC(=O)OCC(F)(F)C(F)(F)C(F)(F)C(F)(F)C(F)(F)C(F)(F)C(F)(F)F` the AC50 [1] was 44.7 µM (active), the outcome [1] was “inactive” and the outcome [4] was “inactive”. The outcome [2] was “inactive” and the outcome [3] was “inactive”.

With `O=P(O)(O)OCCC(F)(F)C(F)(F)C(F)(F)C(F)(F)C(F)(F)C(F)(F)F` the outcome [2] was “inactive”, the outcome [3] was “inactive” and the outcome [5] was “inactive”.

With `C=CC(F)(F)C(F)(F)C(F)(F)C(F)(F)C(F)(F)C(F)(F)C(F)(F)C(F)(F)F` the outcome [2] was “inactive” and the outcome [3] was “inactive”.

For `CS(C)(=O)=O`, the outcome [4] was “inactive”, the outcome [2] was “inactive” and the outcome [3] was “inactive”.

With `FC(F)(F)C(F)(F)C(F)(F)CI` the outcome [4] was “inactive”, the outcome [2] was “inactive” and the outcome [3] was “inactive”. For the same compound, the outcome [5] was “inactive”.

With `FC(F)(F)C(F)(F)C(F)(F)C(F)(F)C(F)(F)C(F)(F)CC1CO1` (stereo unspecified) the outcome [2] was “inactive”, the outcome [3] was “inactive” and the outcome [5] was “inactive”.

In the case of `CC(=O)Nc1ccc(N=Nc2cc(C)ccc2O)cc1`, the AC50 [4] was 20 µM (active), the outcome [2] was “inactive” and the outcome [3] was “inactive”.

In the case of `O=C(O)C(F)(F)C(F)(F)C(F)(F)C(F)(F)C(F)(F)C(F)(F)C(F)(F)C(F)(F)C(F)(F)C(F)(F)C(F)(F)C(F)(F)F`, the AC50 [2] was 24.5 µM (active) and 18.6 µM (active) and the outcome [3] was “inactive”.

With `FC(F)(F)C(F)(F)C(F)(F)C(F)(F)C(F)(F)C(F)(F)C(F)(F)C(F)(F)F` the outcome [2] was “inactive”, the outcome [3] was “inactive” and the outcome [5] was “inactive”.

In the case of `FC(F)(F)C(F)(F)C(F)(F)N(C(F)(F)C(F)(F)C(F)(F)F)C(F)(F)C(F)(F)C(F)(F)F`, the outcome [2] was “inactive” and the outcome [3] was “inactive”.

In the case of `O=C(Cl)C(F)(F)C(F)(F)C(F)(F)C(F)(F)C(F)(F)C(F)(F)C(F)(F)C(F)(F)F`, the AC50 [2] was 41.3 µM (active) and 41.8 µM (active) and 44.2 µM (active) and the AC50 [3] was 22.5 µM (active) and 23.5 µM (active) and 24.7 µM (active).

For `O=S(=O)(O)C(F)(F)C(F)(F)C(F)(F)C(F)(F)C(F)(F)C(F)(F)C(F)(F)F`, the outcome [2] was “inactive” and the outcome [3] was “inactive”.

With `CCc1ccc(C(c2ccc(CC)cc2)C(Cl)Cl)cc1` the AC50 [2] was 9.01 µM (active) and the AC50 [3] was 8.17 µM (active).

In the case of `CCCCNc1ccccc1`, the outcome [2] was “inactive” and the outcome [3] was “inactive”.

In the case of `FC(F)(F)C(F)(F)C(F)(F)C(F)(F)C(F)(F)C(F)(F)C(F)(F)C(F)(F)CCS`, the outcome [2] was “inactive”, the outcome [3] was “inactive” and the outcome [5] was “inactive”.

With `CCc1c(Br)c(Br)c(Br)c(Br)c1Br` the AC50 [4] was 20 µM (active), the outcome [2] was “inactive” and the outcome [3] was “inactive”.

For `O=C(O)C(F)(OC(F)(F)C(F)(OC(F)(F)C(F)(F)C(F)(F)F)C(F)(F)F)C(F)(F)F` (stereo unspecified), the outcome [2] was “inactive” and the outcome [3] was “inactive”.

For `FC(F)(F)C(F)(F)CNCC(F)(F)C(F)(F)F`, the outcome [2] was “inactive” and the outcome [3] was “inactive”.

For `CCCCCCCCC(F)(F)C(F)(F)C(F)(F)C(F)(F)C(F)(F)C(F)(F)F`, the outcome [2] was “inactive” and the outcome [3] was “inactive”.

For `C=CC(=O)OCC(F)(F)C(F)(F)C(F)(F)C(F)(F)COC(=O)C=C`, the AC50 [4] was 9.29 µM (active) and 10.5 µM (active), the AC50 [2] was 14.4 µM (active) and 16.6 µM (active) and the AC50 [3] was 12.1 µM (active) and 14.6 µM (active). The outcome [5] was “inactive”.

In the case of `Cc1ccc(S(=O)(=O)OCC(F)(F)C(F)(F)C(F)(F)C(F)(F)C(F)(F)C(F)F)cc1`, the outcome [4] was “inactive”, the outcome [2] was “inactive” and the outcome [3] was “inactive”.

With `O=C(O)C(F)(OC(F)(F)C(F)(OC(F)(F)C(F)(OC(F)(F)C(F)(F)C(F)(F)F)C(F)(F)F)C(F)(F)F)C(F)(F)F` (stereo unspecified) the outcome [2] was “inactive” and the outcome [3] was “inactive”.

With `NC(=O)C(F)(F)C(F)(F)C(F)(F)C(F)(F)F` the outcome [2] was “inactive” and the outcome [3] was “inactive”.

With `OCC(F)(F)C(F)(F)C(F)(F)C(F)F` the outcome [4] was “inactive”, the outcome [2] was “inactive” and the outcome [3] was “inactive”. For the same compound, the outcome [5] was “inactive”.

In the case of `O=C(O)C(F)(F)C(F)(F)C(F)F`, the outcome [2] was “inactive” and the outcome [3] was “inactive”.

For `FC(F)(F)C(F)(F)C(F)(F)C(F)(F)C(F)(F)C(F)(F)C(F)(F)I`, the AC50 [2] was 4.56 µM (active) and 3.16 µM (active) and the AC50 [3] was 5.06 µM (active) and 4.85 µM (active).

For `O=C(O)C(F)(F)C(F)(F)F`, the outcome [2] was “inactive” and the outcome [3] was “inactive”.

With `OCCCC(F)(F)C(F)(F)C(F)(F)F` the outcome [4] was “inactive”, the outcome [2] was “inactive” and the outcome [3] was “inactive”.
